Source: PubChem
LGR2 antag – inhibitors of bursicon-induced Drosophila LGR2 receptor cAMP signaling | inhibition, % at 9.99 µM | HEK293 LGR2, CRE-luciferase, bursicon-stimulated, 4 h | AID 720647 | actives 0.35% (n = 380,000);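 active = drop in luminescence signal, shown as inhibition above about 50% in the replicate tests, limit read from the data, passing the limit was not always enough; inconclusive = probably only some replicates passing the limit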;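 also: agonist challenge used bursicon conditioned medium at about half maximal strength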
EBV LMP1 NFkB – reduces LMP1-driven NF-kappaB luciferase signal; LMP1-induced NF-kappaB luciferase reporter cells, luminescence; inhibition, % at 12.5 µM; actives 0.69% (n = 350,000); AID 504558; in the data active = inhibition above about 41%; inconclusive = no clear call, values can overlap the other calls;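 also: 0% = neutral control wells and 100% = reference inhibitor control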
EWS-Fli block – EWS/Fli transcriptional activity inhibition; actives 0.67% (n = 350,000); A673 NR0B1-luciferase reporter, viability-normalised; AID 651661; inhibition, % at 12.6 µM;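 active = mean inhibition of at least 50% after viability correction, with every replicate also passing that limit; inconclusive = mean reaches 50% but only one of two replicates passes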;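 also: firefly luciferase signal divided by Alamar Blue viability fluorescence both relative to DMSO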
PAX8 reporter – inhibitors of PAX8 transcriptional activity in RMG-I cells; RMG-I TPO-luciferase reporter, SteadyGlo, 24 h; inhibition, % at 12.6 µM; actives 1.2% (n = 360,000); AID 652154;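 active = mean replicate inhibition at least 60% with every replicate also reaching 60%; inconclusive = only one of the two criteria is met; inactive = mean below 60% and not all replicates reaching 60%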;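 also: luciferase light reporting Pax8 driven TPO promoter activity; plate controls were median of neutral control wells for no effect and mitoxantrone controls for full effect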
Shn3 inh set2 – reduces Shn3 3'UTR luciferase signal in osteoblasts. Clone20 osteoblast Shn3 3'UTR firefly luciferase, 24 h. inhibition, % at 12.5 µM. actives 0.52% (n = 360,000). AID 588674;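 active = mean inhibition of at least 75% with every replicate also reaching 75%; inconclusive = mean inhibition at least 75% but some replicate below; inactive = mean inhibition below 75%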;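 also: 0% = median of neutral control wells and 100% = pilot-screen positive control compound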
MITF TRPM1 inh – MITF TRPM1 promoter inhibition in SK-MEL-5 cells | actives 0.83% (n = 330,000) | SK-MEL-5 TRPM1 promoter luciferase, 24 h | inhibition, % at 12.5 µM;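 active = mean inhibition across replicates of 60% or more, whatever share of single replicates reaches that level; inconclusive = some that reach 60%, reason not given; inactive = mean inhibition across replicates below 60%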
Numbers without * were called inactive; ? = inconclusive; . = no result given; ! = a repeat was not active. Only some compounds are listed: those with a hit (about 2.2% of all), similar ones and a draw of the others.

SMILES	LGR2 antag	EBV LMP1 NFkB	EWS-Fli block	PAX8 reporter	Shn3 inh set2	MITF TRPM1 inh
CS(=O)(=O)c1ncc(Cl)c(C(=O)Nc2ccc3ccccc3c2)n1	.	27	84*	89*	96*	104*
O=C(Nc1cc(F)ccc1F)N1CC(=O)N2[C@H](CO)[C@@H](c3ccc(-c4ccccc4)cc3)[C@@H]2C1	15	.	10	-47	.	.
COc1ccc(-c2oc3ncnc(NCCN4CCOCC4)c3c2-c2ccc(OC)cc2)cc1	.	48*	.	.	66	1
COc1ccc(S(=O)(=O)N(C)C[C@H]2OCCCC[C@H](C)Oc3ccc(NS(=O)(=O)c4c(C)noc4C)cc3C(=O)N([C@H](C)CO)C[C@H]2C)cc1	15	.	3	27	.	.
O=C1CC(c2ccccc2)CC(O)=C1C=Nc1ccccc1 (stereo unspecified)	-18	-13	13	-5	2	-14
NC(N)=N/N=C/c1ccc(Cl)c(Cl)c1	64*	.	4	-1	-20	.
Nc1nc(Nc2ccc(Cl)cc2)nc2ccccc12	.	1	.	.	20	4
Cc1cc(C[n+]2cc(Br)ccc2N)c2ncccc2c1	-19	6	-2	19	92*	-5
C[C@@H]1CN([C@@H](C)CO)S(=O)(=O)c2ccc(C3=CCCCC3)cc2O[C@H]1CN(C)S(=O)(=O)c1ccc(F)cc1	16	.	32	.	.	.
C[C@H]1CN([C@@H](C)CO)C(=O)Cc2cc(NC(=O)Nc3ccccc3)ccc2O[C@H]1CN(C)Cc1ccc(C(=O)O)cc1	-17	.	10	-2	.	.
CC(C)C#Cc1ccc2c(c1)O[C@H](CN(C)C(=O)Cc1ccccn1)[C@@H](C)CN([C@@H](C)CO)S2(=O)=O	11	.	3	.	.	.
CN(C)Cc1cn(CC[C@H]2CC[C@H](NC(=O)Nc3ccc4c(c3)OCO4)[C@@H](CO)O2)nn1	6	.	-18	-7	.	.
CN1CCN(C2=C(NS(=O)(=O)c3ccccc3)C(=O)c3ccccc3C2=O)CC1	.	-12	.	.	5	78*
CO[C@@H]1CN(C)C(=O)c2cc(NS(=O)(=O)c3ccccc3C)ccc2OC[C@H](C)N(S(C)(=O)=O)C[C@H]1C	-8	.	0	0	.	.
CCC(=O)N(C)C[C@@H]1Oc2ncc(-c3ccccc3F)cc2C(=O)N([C@H](C)CO)C[C@@H]1C	-14	.	-13	.	.	.
CO[C@@H]1CN(C)C(=O)c2ccc(NC(=O)c3cnccn3)cc2OC[C@H](C)N(CCc2ccccc2)C[C@H]1C	-2	.	5	3	.	.
C[C@@H]1CN([C@@H](C)CO)C(=O)c2cc(NC(=O)Nc3ccc(C(F)(F)F)cc3)ccc2O[C@@H](C)CCCCO[C@H]1CN(C)C(=O)Cc1ccccc1	-1	.	-4	55	.	.
O=C(Nc1nc(-c2ccccn2)cs1)c1ccc(Br)s1	.	87*	.	.	93*	22
O=[N+]([O-])c1ccc(NC(=S)NCCc2ccc(F)cc2)cc1	29	-3	-6	81*	49	6
O=C(C1CCCC1)N1CC(=O)N2[C@H](C1)[C@H](c1ccc(-c3cccnc3)cc1)[C@@H]2CO	24	.	-18	.	.	.
C[C@@H]1CN([C@H](C)CO)C(=O)c2ccccc2-c2ccccc2CO[C@@H]1CN(C)Cc1ccccc1C(F)(F)F	3	.	23	75*	.	.
CC(C)Nc1ccc(Nc2ccnc3cc4ccccc4cc23)cc1	74*	-143	36	97*	13	88*
Cn1cc([N+](=O)[O-])c(C(=O)Nc2sc3c(c2C#N)CCC3)n1	-26	-8	.	-4	95*	68*
COc1ccc2cc(C(=O)NC3CCCCC3)c(=O)oc2c1	-34	81*	.	.	-1	-66
CCCc1nc2ccc(NC(C)=O)cc2c(=O)n1Cc1ccc(Cl)cc1	-105	-40	-141	67*	-65	-81
SMILES	LGR2 antag	EBV LMP1 NFkB	EWS-Fli block	PAX8 reporter	Shn3 inh set2	MITF TRPM1 inh
COc1cccc(OC)c1Nc1nc(C)nc2c1nnn2Cc1ccccc1Cl	8	12	3	2	15	22
CCCCCOC(=O)c1c(N)n(CCOC)c2nc3ccccc3nc12	.	15	.	.	-14	61*
CCc1cccc2c(C(=O)CN3C(=O)NC4(CCCCCC4)C3=O)c[nH]c12	-16	-136	45	82*	48	-97
C[C@@H]1CN([C@@H](C)CO)C(=O)Cc2cc(NS(=O)(=O)c3ccc(Cl)cc3)ccc2O[C@H]1CN(C)Cc1ccc(C(=O)O)cc1	-2	.	.	-34	.	.
C[C@@H]1CN([C@H](C)CO)C(=O)Cc2cc(NC(=O)CCN3CCOCC3)ccc2O[C@@H]1CN(C)S(=O)(=O)c1ccc(Cl)cc1	-15	.	-17	.	.	.
Cc1cc[n+](-c2[nH]c(=O)sc2/C=N/N=C(\[O-])c2ccncc2)cc1	-5	70*	.	-10	-6	9
O=C(O)CCC(=O)Nc1ccc(N=Nc2ccccc2)cc1	.	-13	.	.	-4	-2
COc1ccccc1-n1c(-c2ccccc2)n[nH]c1=S	0	46*	-12	3	48	6
C[C@H](CO)N1C[C@H](C)[C@@H](CN(C)C(=O)CCC(F)(F)F)OCCCC[C@H](C)Oc2ccc(NS(=O)(=O)c3ccc(F)cc3)cc2C1=O	-24	.	-4	16	.	.
CS(=O)(=O)N1CCN(c2ccccc2NC(=O)c2ccc([N+](=O)[O-])o2)CC1	10	-17	7	23	1	29
CCCCCCOc1ccc(/C(C)=N/NC2=NCCN2)cc1[N+](=O)[O-]	-10	-39	59*	10	-11	34
C[C@@H]1CCCCO[C@H](CN(C)C(=O)Nc2ccccc2)[C@@H](C)CN([C@@H](C)CO)C(=O)c2cc(NS(C)(=O)=O)ccc2O1	-21	.	-22	10	.	.
NCCCn1c(C(=O)c2cc(Cl)c(N)c(Cl)c2)c2ccc([N+](=O)[O-])cc2[n+]1[O-]	18	32	55*	70*	6	54
O=C1C(Cl)=C(NCCCO)C(=O)c2ccccc21	.	-3	.	.	4	84*
COc1ccccc1NC(=O)N[C@H]1CC[C@@H](CC(=O)NCc2ccc(Cl)c(Cl)c2)O[C@@H]1CO	4	.	.	.	.	.
O=S(=O)(Nc1cc(Sc2cccc3cccnc23)c(O)c2ccccc12)c1ccccc1	.	.	6	105*	.	.
COc1ccc(/C=C2\CCCCC2=O)cc1	-16	-5	-47	-31	-4	-14
